# Test results reported in PubChem BioAssay (NCATS).
# Where “and” joins values, the source holds several entries; their conditions need not be identical. Equal entries are not always repeated. A number with no mark means an inactive call. Unless noted, calls follow the shape of the dose curve; as a rule, active = well fitted inhibition curve with a large enough effect; inconclusive = small, poorly fitted or top-dose-only effect; inactive = flat fitted curve, though single readings scatter. Records with an inconclusive call do not appear.
# Key:
# [1] = Drug repurposing screens with cells derived from glioblastoma tumor samples (AID 1345199); conditions: GBM patient neurospheres viability, ATP luminescence, 48 h; also: % is scaled to controls: 0 for no effect and ±100 for the full control effect; nearly all actives have a fitted effect of over 40% in size
# How it was run: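 Four patient lines of CD133+ GBM neurospheres were screened at several concentrations; hits were retested in those lines plus three slower-growing GBM lines, using 48-hour treatment and ATP-based viability.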
# [2] = molecular target: Nuclear receptor subfamily 1 group I member 2 (Rattus norvegicus) (UniProt Q9R1A7); experiment: qHTS assay for small molecule activators of the rat pregnane X receptor (rPXR) signaling pathway (AID 651751; call rule not given here; also: 0% is about no effect); conditions: rPXR reporter cells, luciferase (One-Glo), 24 h
# Sequence of Nuclear receptor subfamily 1 group I member 2 (Rattus norvegicus) (Q9R1A7 whole entry, looked up): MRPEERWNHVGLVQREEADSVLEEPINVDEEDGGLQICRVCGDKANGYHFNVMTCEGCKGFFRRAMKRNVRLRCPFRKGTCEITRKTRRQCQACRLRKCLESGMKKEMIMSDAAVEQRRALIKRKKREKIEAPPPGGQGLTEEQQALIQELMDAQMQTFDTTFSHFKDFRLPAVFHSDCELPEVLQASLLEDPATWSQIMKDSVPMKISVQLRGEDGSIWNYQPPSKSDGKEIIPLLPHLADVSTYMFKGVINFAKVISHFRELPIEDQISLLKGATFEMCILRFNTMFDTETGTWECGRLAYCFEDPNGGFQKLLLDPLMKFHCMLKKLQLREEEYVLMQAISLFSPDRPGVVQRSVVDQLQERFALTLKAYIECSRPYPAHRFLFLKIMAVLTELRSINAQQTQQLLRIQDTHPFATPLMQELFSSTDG
smiles,measurement,setting,value
OCCN1CCN(CC/C=C2/c3ccccc3Sc3ccc(Cl)cc32)CC1,"activity, negative = cell killing","[1]; at 21.2 µM (top of the series), tumour line B",-19.4%
same,"activity, negative = cell killing","[1]; at 21.2 µM (top of the series), tumour line D",-24.9%
O=C(NNCS(=O)(=O)O)c1ccncc1,"activity, negative = cell killing","[1]; at 46 µM (top of the series), tumour line A",-67.1%
O=c1n(CC2CO2)c(=O)n(CC2CO2)c(=O)n1CC1CO1 (centres undefined),max response,[2],-7.41% and -4.4%
